# Rows were chosen to be rich in hits. Some 0.9% of all compounds tested hit in one or more screens of this group.
# CtBP-E1A inh – qHTS Assay for Inhibitors of the CtBP/E1A Interaction | CtBP / adenovirus E1A interaction (AlphaScreen) | 0.49% of 340,000 active | AlphaScreen GST-E1A/His-CtBP binding, 1536-well; active compounds read low | AID 651724, 2012 | activity change, % (test concentration not listed); in the data active = activity change below about -65%; inconclusive = mostly about -30% to -63%
#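 In 5 uL wells, 23 nL compound meets equimolar GST-E1A and His-CtBP (5X stock 125 nM each) for 2 h, 37 °C. Beads (5X, 50 ug/mL) then 1 h, 37 °C, dark.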
# L3MBTL1 block – qHTS Assay for the Inhibitors of L3MBTL1; Lethal(3)malignant brain tumor-like protein 1 (Homo sapiens), Q9Y468; AlphaScreen L3MBTL1–H3K9me1 peptide binding; Potency, µM (top dose mostly 57.1 µM), for the others: at the highest dose activity, negative = inhibition, actives largely listed as inhibitors; 0.66% of 230,000 active; note: potency is the fitted concentration of half-maximal effect; nearly all actives have a fitted effect of over 60% in size
#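 Read-out is AlphaScreen signal from streptavidin donor and nickel chelate acceptor beads (10 ug/mL final each) bridging L3MBTL1 (50 nM) and biotinylated K9-monomethylated H3(1-15) peptide (75 nM), after 30 min compound exposure at room temperature.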
# Eya2 inh – qHTS Assay for Inhibitors of the Phosphatase Activity of Eya2. Protein phosphatase EYA2 (Homo sapiens), O00167. recombinant Eya2, OMFP fluorescence dephosphorylation (OMFP is methylfluorescein phosphate). Potency, µM (doses to about 76.9 µM), for inactives: at the top dose activity, negative = inhibition, actives largely listed as inhibitors. 0.006% of 330,000 active; note: potency is the fitted concentration of half-maximal effect
#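 Eya2 protein (added as 0.2 uM solution) was preincubated with compound for 10 min at ambient temperature in 50 mM HEPES pH 7.5, 50 mM NaCl, 5 uM MgCl2, 0.05% BSA, 1 mM DTT. OMFP (added at 50 uM) then reacted 10 min; fluorescence read at 485/525 nm.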
# Six1-Eya2 inh – qHTS Assay for Inhibitors of the Six1/Eya2 Interaction | AlphaScreen GST-Six1/His-Eya2 binding, biochemical; active compounds read low | activity change, % (test concentration not listed) | Homeobox protein SIX1 (Homo sapiens) + Protein phosphatase EYA2 (Homo sapiens), … | 0.56% of 360,000 active; in the data active = activity change below about -65%; inconclusive = mostly about -30% to -63%
#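 AlphaScreen luminescence read after one hour at 37 °C in darkness. Pin-transferred compounds met GST-Six1 and His-Eya2 protein (5X stock 250 nM/500 nM) plus glutathione donor and Ni-chelate acceptor beads (5X, 50 ug/mL).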
# B2AR arrestin – qHTS assay of beta-arrestin-biased ligands of beta2-adrenergic receptor. Beta-2 adrenergic receptor (Homo sapiens), P07550. beta-arrestin recruitment to beta2AR, cell-based reporter. Potency, µM (series often up to 46.1 µM), for the others: at the highest dose activation, hits mostly activators. 0.02% of 330,000 active;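 note: potency is the fitted concentration of half-maximal effect; 0% = DMSO controls and full agonism = EC100 isoproterenol or metaproterenol; nearly all actives have a fitted effect of over 65% in size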
# Target sequence (P07550 whole entry, looked up): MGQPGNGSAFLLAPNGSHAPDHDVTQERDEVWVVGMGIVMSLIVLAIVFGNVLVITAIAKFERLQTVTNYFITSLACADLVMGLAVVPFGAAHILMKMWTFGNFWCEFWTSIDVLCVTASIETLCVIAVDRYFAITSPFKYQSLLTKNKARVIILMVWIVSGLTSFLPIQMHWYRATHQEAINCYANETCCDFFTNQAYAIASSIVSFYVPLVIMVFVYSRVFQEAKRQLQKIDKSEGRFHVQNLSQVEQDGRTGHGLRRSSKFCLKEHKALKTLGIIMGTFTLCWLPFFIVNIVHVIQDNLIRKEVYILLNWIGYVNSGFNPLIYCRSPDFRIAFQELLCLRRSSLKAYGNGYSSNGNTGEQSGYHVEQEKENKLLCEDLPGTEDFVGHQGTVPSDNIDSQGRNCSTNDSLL
# * hit, by the source's call; ? = inconclusive; · = not tested or not shown; [ ] = remark or other dose. Unless noted, calls come from the whole dose curve; as a rule, active = well fitted curve in the direction sought with a large enough effect; inconclusive = small, poorly fitted or top-dose-only effect, or another doubt; inactive = no such curve, though single readings can be large; an effect the other way counts as inactive or inconclusive. Unless noted, % is set by controls: 0 for no effect and ±100 for the full control effect.
SMILES,CtBP-E1A inh,L3MBTL1 block,Eya2 inh,Six1-Eya2 inh,B2AR arrestin
CC(=O)Nc1ccc(S(=O)(=O)NCCC(=O)NCCOc2ccccc2)cc1,2,-1%,1%,5,0%
Oc1ccc(N=Nc2ccccc2-c2nn[nH]n2)c(O)c1,·,·,-5%,-86*,1%
Nc1ccc(N(CCO)CCO)cc1,-12,13µM*,-13%,20,0%
Cc1ccc(C)c(NC(=O)CSc2n[nH]c(-c3ccccn3)n2)c1,-92*,·,4%,-77*,7%
Cc1c(NC(=S)N/N=C/c2ccc([N+](=O)[O-])cc2O)c(=O)n(-c2ccccc2)n1C,-93*,·,2%,-84*,-1%
O=C(O)c1ccc2c(c1)C(=O)N([C@H](Cc1c3ccccc3cc3ccccc13)C(=O)O)C2=O,·,-1%,1%,·,0%
CNS(=O)(=O)c1cc(C(=O)NCc2ccco2)ccc1Cl,21,·,13%,-69*,0%
CN(CCCn1ccc(N)nc1=O)Cc1ccco1,4,·,·,4,·
CCN(CC)c1ccc(/C=C2\C(=O)N(c3nnc(C)c(=O)[nH]3)N=C2C)cc1,-92*,?,2%,-92*,1%
COc1ccc(C)cc1NC(=O)CSc1ccc(-c2ccccn2)nn1,-85*,·,4%,-83*,1%
Cc1cc(C(=O)NCC(C)(C)N2CCOCC2)c(C)o1,-9,-14%,-28%,5,5%
O=C(/C=N/NC(=O)c1ccccc1Br)c1ccccc1,18,-16%,-25%,-3,0%
COc1cc2[nH]c(=S)nc(NCc3ccc(C)cc3)c2cc1OC,·,·,-6%,-74*,-1%
Cc1cc2c(cc1Cl)N(C(=O)Nc1ccnc3ccccc13)CC2,·,·,5%,·,·
Cc1nnc2sc(SCC(=O)Nc3ccc(Cl)cc3)nn2c1=O,-88*,·,17%,?,0%
O=c1oc2ccccc2c2c1C1O[C@](c3ccsc3)(Cc3ccccc31)O2,·,·,-13%[15.4 µM],·,-3%[9.22 µM]
Cn1ccnc1SCc1ccc([N+](=O)[O-])cc1,1,-1%,3%,-2,0%
COc1ccc(C2=Nn3c(nnc3-c3cc(C)[nH]n3)SC2)cc1,?,-5%,5%,-77*,-1%
N[C@@H](Cn1ccc(=O)c(O)c1)C(=O)O,·,·,4%,·,·
Cc1cc(NC(=O)CSc2nnc(-c3ccc(O)cc3)o2)no1,-29,-11%,5%,?,-1%
CC(=O)Nc1sc(N)nc1-c1ccccc1,4,·,13%,6,0%
CCc1ccc(N2NC(=O)/C(=C/C=C/c3ccco3)C2=O)cc1,13,-10%,4%,3,0%
CCOc1ccc(NC(=O)c2c(NC(=O)CNCCN3CCOCC3)sc3c2CCC3)cc1,-82*,·,-8%,?,0%
O=C(CSc1nnc(CNC(=O)c2c(F)cccc2F)o1)Nc1ccc2c(c1)OCO2,-1,·,0%,1,-1%
CN(C)/C=N/N(C)c1ncccc1[N+](=O)[O-],5,·,1%,5,0%
SMILES,CtBP-E1A inh,L3MBTL1 block,Eya2 inh,Six1-Eya2 inh,B2AR arrestin
CN(C1=C(NC(=O)c2ccc(Cl)cc2)C(=O)c2ccccc2C1=O)c1ccccc1,-88*,7.9µM*,5%,-86*,0%
Cn1c(-c2ccccc2)c(Sc2ccccc2)c2cc(-c3ccc4cc[nH]c4c3)ccc21,0,·,·,-2,·
Cc1occc1C(=O)N/N=C/C(Br)=C/c1ccccc1,?,-7%,1%,-11,1%
CCC(=O)NC(c1ccccc1OC)c1ccc2cccnc2c1O (stereo unspecified),?,?,6%,-88*,?
O=[N+]([O-])c1ccc(O)c(-c2nn[nH]n2)c1,-94*,·,7%,-92*,0%
O=C1C2C3C=CC(C2C(=O)N1CCO)C1C(=O)N(CCO)C(=O)C31 (stereo unspecified),·,·,-2%,8,0%
Cc1nnc(SCC(=O)c2c(N)n(C)c(=O)n(C)c2=O)[nH]c1=O,-73*,-4%,-13%,?,-1%
CCOC(=O)Cc1ccc(Nc2nc(NCc3cccs3)nc3ccsc23)cc1,-7,·,·,-6,·
O=[N+]([O-])c1ccc(O)c(/C=N/Nc2ccc(Cl)nn2)c1,-91*,?,-4%,-82*,7%
Cn1ncc(Cl)c1C(=O)N/N=C/c1ccccn1,-75*,-16%,1%,-80*,0%
COCCNc1nc(=S)[nH]c2cc(OC)c(OC)cc12,-87*,0%,13%,-80*,0%
COc1ccccc1/C=c1\sc2nc(-c3ccccc3OC)nn2c1=O,-5,-5%,6%,1,0%
O=C(CSc1n[nH]c(=O)[nH]c1=O)Nc1ccc2c(c1)C(=O)c1ccccc1C2=O,-85*,28µM*,-8%,-72*,0%
O=C(O)c1cc(O)c2c(c1)[C@H]([C@H]1c3cc(C(=O)O)cc(O)c3C(=O)c3c(O[C@@H]4O[C@H](CO)[C@@H](O)[C@H](O)[C@H]4O)cccc31)c1cccc(OC3O[C@H](CO)[C@@H](O)[C@H](O)[C@H]3O)c1C2=O (stereo partly specified),?,0.16µM*,-25%,-74*,0%
CCc1ccc(C(O)c2ncc(-c3cccc(F)c3)[nH]2)cc1 (stereo unspecified),-5,·,·,-12,·
O=C(O)C1C=Cc2ccccc2N1C(=O)c1ccccc1 (stereo unspecified) (tested in a mixture with another compound),-24,·,·,8,·
NC(CCc1ccccc1)c1csc(Nc2ccc(C(=O)NCCO)cc2)n1 (stereo unspecified),-5,·,·,-12,·
O=C(c1cccs1)N1C[C@H](O)[C@@H](n2cc(C3CC3)nn2)C[C@@H]1c1ccccc1,0,·,·,12,·
O=[N+]([O-])c1ccc(O)c(/C=N/Nc2nn[nH]n2)c1,?,14µM*,-4%,-74*,0%
O=C(c1ccccc1)c1nn(-c2ccccc2)c(=O)cc1C(F)(F)F,-75*,-4%,-13%,?,-1%
Cc1noc(C)c1NC(=O)N(C)C[C@@H]1OCc2cnnn2CCCC(=O)N([C@H](C)CO)C[C@@H]1C,5,·,·,4,·
C/C(=N\Nc1c(Cl)c(Cl)nc(C(=O)O)c1Cl)c1ccc(O)cc1,?,·,-1%,-67*,0%
